In PubChem BioAssay AID1347426 (Functional Genomics Laboratory (NCATS/FGL), 2020) one finds median seed-adjusted z-score data, which are given here for 112 sequences.

In all, about 31,000 sequences went through this assay and about 1,400 (4.5%) were called active. This is one part of a sample in which actives are shown more often than they occur. Values without a mark were called inactive.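 How the source made its calls: active means median seed-adjusted z-score above 1 or below -1; inactive means the rest.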

A short description of the assay: Novel Modifiers of Survival Motor Neuron (SMN) Protein: Gene Identification via Genome-wide siRNA Screen.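 Further: luminescence tracks full-length SMN protein made from the SMN2 reporter.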 The conditions noted are these: HEK293T SMN2-luciferase reporter, siRNA knockdown, 72 h; actives lie on both sides. The procedure, abridged: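 HEK293T cells stably carrying an SMN2 promoter/splicing cassette–luciferase reporter were reverse-transfected with 1 pmol siRNA per well (druggable-genome library, 3 siRNAs per gene) and grown 72 h at 37 °C. Luminescence, normalized to negative-control siRNA and log10-transformed, was scored as MAD.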
(A reporter such as luciferase makes a cellular process visible.)
As to GAGUCGCUUUAGCUCCGAATT against XPNPEP2, the median seed-adjusted z-score is -0.158. As for GAUGAUCUGUGAGACCAAATT against BOC, the figure is -0.0192; as for GCGACUUUCUUGGUUUGCATT against SNX2, -0.569. As for GGAUGCUGCUGAGAACUAUTT against PIK3R3, the figure is -1.88 (active).

On to CCCUGACUCUUGGAUAUGATT against MEOX1, for which the median seed-adjusted z-score was 0.0171. As to CACGGUAUCUCAACCGGAATT against HGS, the median seed-adjusted z-score is 1.16 (active). The same measure for GGUCAAUUCAGUGAAGAUATT against ARL8B: -0.477; for GAUCCACCUGAGACAGAAATT against EGR2: -0.37; for CGAGUACCGGGUCAAGAUATT against PLXND1: -0.064. As for GCAGCAAGAAGGUAGCACATT against ZNF598, the figure is -0.303; as for CGAUGGGUAUGAGCCUGGATT against ATHL1, 0. The same measure for GGGCUGGAAUUACUAUGGATT against CCNH: -0.659.

Regarding ACUGCAAUCUGUUGCCCAATT against CLIC5, the median seed-adjusted z-score was 0. As for GACGACUUCUUGAACAGAATT against ZNF207, the figure is -3.1 (active); as for CACUAUCUAUUCCACCUUUTT against HTR1A, 0; as for CGAUGCCUGUUAUAAAUUATT against RCAN3, 0.544. Turning to CGAGAAAUUGCACAACCGATT against NACC1, the median seed-adjusted z-score was 1.59 (active). As for GGCUAGCUGAUAUCAGUUUTT against DDX31, the figure is 0.0144. The same measure for GCAAAAUGAUCAUUAAUGATT against EIF3C: 0.56; for AGACAAGUAUGUGAGGAAUTT against BTN2A2: -0.0599; for CAAAUCGCCUAAUAAACUUTT against KRT33B: 0.04. The same measure for GCAAACCGGUUAAUCAAGATT against GGA2: -0.142.

Regarding ACAUGUUUUUAGAAUUGCUTT against TST, the median seed-adjusted z-score is 0.

In the case of ACAGGCCUGUGAAACCCUATT against PEX5, the median seed-adjusted z-score was -0.0414. As for CAUUAGCAGUUGUCCCGUUTT against P2RY10, the figure is -0.432; as for CGAUGUCAGUAGGAACCUUTT against PSMC1, -2.23 (active).

Consider CCUUCUCCGUGAUUGAGGATT against LGI4, for which the median seed-adjusted z-score was -0.239. As for CGAUAAACUCAGACCAGAATT against IDE, the figure is -0.081; as for CCCAGAAGAUUACCUUUGATT against NARG1L, 0.0121; as for CCUUAGAUCUCGCGAAGAATT against DCT, -0.184. As for GAAACGAUGAAAUAAGAUATT against PTGS1, the figure is 0.0458; as for GUCUCUGACGGGUCCAUUATT against BMP1, -0.298.

Take GUACCUCGUAAAUCACGAATT against NFAT5: the median seed-adjusted z-score was 0.106. With GCUCUUUGCCGUUUCUAAUTT against SLC29A2, the median seed-adjusted z-score is -0.0569. As for CAACGAAAAUCUAAAUGCATT against HMMR, the figure is 0.389; as for GGUCAGAGACCAUCCAGAATT against GFRA4, -1.59 (active). As to CAAUGGUGUCUACAAGAUUTT against SLCO1C1, the median seed-adjusted z-score was 0.071.

For the sequence CGACAAUGCGGUCAACCUUTT against CD28, the median seed-adjusted z-score was -0.993. CUAAAGAGGUCAACAUUGATT against RGS16: the median seed-adjusted z-score is 0. The same measure for CUAUCAUGGAAGAUGCUGATT against B3GNT4: 0.124.

For the sequence GGGCGAUGUCCAUCCACAATT against PIF1, the median seed-adjusted z-score is -0.0455. As for UCCACUGCCCAAUAAAUAUTT against PYDC1, the figure is -1.44 (active). With UCAUGAACAUUGUCAAUGATT against ADAMTS2, the median seed-adjusted z-score was -0.338. As for GCAAGAAUCCCUAAAGCAUTT against BAG2, the figure is -0.87.

GCUUUGAAACUACAGAUGATT against HNRNPA3: the median seed-adjusted z-score was 0.915. The same measure for GCAAGAUAGCUCAACCCAATT against ADAMTS12: -0.0721; for AGACCUGCGUGGUGCACUATT against FKBP1A: 0.113.

As to GAACUUAUAAGUGCAGCAATT against ZNF547, the median seed-adjusted z-score is 0.099.

Regarding GCUAAAGAGAGAUAUGGAATT against DARS, the median seed-adjusted z-score was 0. As for CAGUGAGGUGAAACAAAUATT against DNAJC8, the figure is -1.62 (active). As for GGAAUGCUCCAAAAUGGGATT against FKBP1B, the figure is -0.561; as for AGAUAACAGCAUGGAUUUATT against MMD, 0.193. The same measure for GAAUCAACUUUGCCGUGUUTT against SHMT2: -0.0453.

As for GAGCCGCUGGUGUAUCUUUTT against TLR4, the median seed-adjusted z-score is 0.113. As for AGAUGUUCUGAGGCUGAUATT against OASL, the figure is 1.02 (active); as for GUAUGUCGGGUAUACCGUUTT against RAD54L2, -0.0646. The same measure for GCAAGUCGUGAAACUAUAATT against YEATS4: 0.905; for GGUUAAUAUUGCGAAAGUATT against TXNDC1: 0.458; for GCGCAUCUAUCAACCCAAUTT against MLNR: -0.038. The same measure for CGGCCCUCCUCUGAAAAGATT against POU4F2: 1.46 (active); for GCUCAAUGCAGGUAUUCAATT against KLF8: 0.0976. Turning to AGACUGAACUCCGAACAGATT against SSH3, the median seed-adjusted z-score is -0.0772. The same measure for GUUAUACUGUGAGAUCUAATT against GPR160: -0.278; for GGGUAAACGAUUCCAGCAATT against N-PAC: 0.0542; for CAACGUAUCAGAUUGAGAATT against ZNF281: 1.19 (active).

On to GAGUUUAAGCGCAAGCAUATT against HSPA8, for which the median seed-adjusted z-score is 0.462. As for UCUCAGAUCUCUUCCCAGATT against ROBO4, the figure is -0.431; as for CAAAAUCCUUUGUGAGUAATT against GPR174, -0.324. Consider CACCUACUGUAGAGGUGAATT against GPRC6A, for which the median seed-adjusted z-score was 0. As to GCAAAUCGCUAGCAUCAUUTT against MLL2, the median seed-adjusted z-score was -2.11 (active). As for CACCUGUACUUAUCCCGAATT against MEGF10, the figure is 0.622; as for CUAUGAUCUCAACCAAAUATT against CD248, -0.0191; as for GCUCUAAGGUUACGGAAGATT against MCOLN2, -0.0234. As for GUUCAUCUUGAUUCACAAATT against NOC4L, the figure is -0.315. As for GGAUGAUUAUGCUAAUCUATT against GGPS1, the figure is -0.372. As to GCCUGGAUGAAUUCGAUUATT against UBE4A, the median seed-adjusted z-score is -0.285. As for CCAACUACCUGAACGAUGATT against U2AF2, the figure is 2.14 (active); as for GGCUGUACAUCGAUAGCUATT against PGM1, 0.136; as for CGUUUCAGUCGUUUCAAAATT against POLR2D, -3.79 (active). As for GAGUAAGUGAAAUAGAACATT against ZBTB26, the figure is 0; as for CAGGAUCUACGAUAAGGUATT against ACSL5, 0.109. On to GCAUGACUAUGUCAAGAAATT against MCM3, for which the median seed-adjusted z-score is 0.339. The same measure for GUACUUCCAUAGACAGGAATT against CECR1: 0.00187; for GAGUGGAAGUCAUACCCUATT against TTLL3: -0.194.

For the sequence GAUCCUCAGUAAACCUAUUTT against DDX46, the median seed-adjusted z-score is -1.24 (active). The same measure for GGAGAGAGCUCUCACAUCUTT against PPT1: 0.727. In the case of AAUUCGAGCUGGUGCCAUCTT against MYCL1, the median seed-adjusted z-score is 0.0658. Regarding AGCACUGCAUGUUCACCGATT against KLHL25, the median seed-adjusted z-score is -0.0146.

For GCAUGUACCAGGUUCAGUATT against LRFN1, the median seed-adjusted z-score is 0.605. As for CAUCAUCUCUGGAACUCUUTT against ALAS2, the figure is -0.142. Take GCCUGACUUCGACUGCUCATT against GFER: the median seed-adjusted z-score was 0.402. On to GGAUCCUGGUGAUAAGAGATT against QRICH1, for which the median seed-adjusted z-score was -1.04 (active).

Turning to GCAUUUCCCAAGACGUGGATT against ZFYVE28, the median seed-adjusted z-score is 0.0678. As to GCAUUUUCCGCCUACCACATT against POLM, the median seed-adjusted z-score was -1.55 (active).

Take CGAGGAGCUGAAUUCCCAATT against SLC9A3R1: the median seed-adjusted z-score is -0.418. The same measure for CAGGCAUCAUAUUUUGAAATT against NUDT3: 0.674; for GCGAUGAAAUUGUCGUGUATT against MAP3K9: -0.498. As for CAGGUGAUGUGAUAUCAUATT against VGLL2, the figure is -0.0234; as for CUACGACGGUGAUAUUGGATT against HDAC2, -1.27 (active); as for CCAUGUCUUUCUAUCGCAATT against PLD2, -0.743. Take GUAUUGCCUUUGUCAAGAATT against SNX19: the median seed-adjusted z-score was 0.67.

For the sequence GGAGGUUAAAGUGAAGAUUTT against MORF4L2, the median seed-adjusted z-score was 0.389. Take CAUAGAUUCUGUACGGCAATT against MPP5: the median seed-adjusted z-score is 0.429. As for GUAUACCGAUUGAUAACCATT against BTAF1, the figure is -1.19 (active); as for GAUUGAGAAUUCUAUUGUATT against UTP6, -0.253; as for GAAGAGUGGUACUACCAGATT against BACE2, 0.0853. The same measure for CAGUAUCCAUGGUGAUCUATT against ZP2: 0.0455.

In the case of CCGUCACUGAAGUCAAUAATT against CACNA1F, the median seed-adjusted z-score was 0.22. As for AGAAUGACAGGGUCCAGAATT against OGFR, the figure is -0.565; as for CCAUGUUUCUCAUUAGUGUTT against NTSR1, -1.1 (active); as for CAGUCGUUGCUGUCAAAAATT against RGS9, 0.0665. The same measure for CUCUACACCGUGUACAUCATT against CHRM4: -0.856.
